# Data as given in PubChem BioAssay AID651812 (National Center for Advancing Translational Sciences (NCATS), 2012).
# The campaign covered roughly 2,100 compounds. About 650 (31%) were called active. Another 16% or so got no clear call; they are omitted. The call rests on the fitted dose curve; in most records, active means well fitted inhibition curve with a large enough effect; inconclusive means small, poorly fitted or top-dose-only effect; inactive means flat fitted curve, though single readings scatter. The list shows a part of the results.
# Assay: qHTS for inhibitors of Vif-A3G interactions: Cherry picks; further: nearly all actives have a fitted effect of over 80% in size; on activity, negative = fluorescence increase: % of control where 0% means no effect
# Settings: HeLa A3G-eYFP + Vif (tagged APOBEC3G with the HIV-1 protein that degrades it), 24 h; Potency: eYFP fluorescence increase; series mostly up to 36.9 µM; activity, negative = fluorescence increase: at the top concentration
# Description: The recent discovery and characterization of host restriction factors, which provide a potent defense to invading retroviruses, has provided new targets for antiviral drug development. APOBEC3G (A3G) and APOBEC3F (A3F) are potent cytidine deaminases that block HIV-1 replication; HIV-1 expresses the Vif protein, which counteracts A3G and A3F by binding to them and inducing their proteasomal degradation. The Vif-A3G and Vif-A3F interactions provide two potential targets for development of small molecules which can interfere with the ability of Vif to degrade A3G or A3F. […] To identify inhibitors that can interfere with Vif mediated degradation of A3G and A3F, we have developed Hela cell lines that stably express A3G or A3F tagged with eYFP at the C-terminal end (A3G-eYFP or A3F-eYFP, respectively) and Vif. In the absence of an inhibitor, Vif induces degradation of A3G-eYFP and A3F-eYFP, and the cells are not fluorescent. In the presence of an inhibitor, it is expected that Vif will be unable to degrade A3G-eYFP and/or A3F-eYFP, resulting in an increase in yellow fluorescence. In this assay, Vif A3G was screened against the cherry picks ordered from the MLSMR. NIH Chemical Genomics Center [NCGC] NIH Molecular Libraries Probe Centers Network [MLPCN] MLPCN Grant: MH093245 Assay Submitter (PI): Vinay Pathak, National Cancer Institute
# A3G-Vif cells were harvested from T225 flask and resuspended in phenol free OPTI-MEM medium with 5% FBS. Then 5 uL of 140,000 cells/mL resuspended cells was dispensed into each well of low base Aurora COC 1,536-well plates (black walled, clear bottom) using a Multidrop Combi dispenser. After overnight culture at 37 deg C with 5% CO2, a total of 23 nL of compounds at 5 selected concentrations from the NPC or positive control (2 mM stock of MG132) in DMSO was transferred to each well of the assay plate using a pintool (Kalypsys, San Diego, CA), and the plates were further incubated at 37 deg C with 5% CO2 for 24 hours. After that, the plates were measured on Acumen Explorer (TTP Lab Tech). The fluorescence was detected by 488 nm/Ex and […].
# Potency means the concentration at half of the fitted maximal effect.
SMILES,Potency,"activity, negative = fluorescence increase"
C/C(=C\c1ccc(N(C)C)cc1)[N+](=O)[O-],,0.666% (inactive)
O=c1nc(/C=C/c2ccc(Cl)cc2Cl)cc(C(F)(F)F)[nH]1,,-0.355% (inactive)
CCN(CC)c1ccc(/C=C2\C(=O)NC(=S)N(c3ccc(OC)cc3OC)C2=O)o1,16.4 µM (active),
CCC(C)N1C(=O)/C(=C\c2ccc(N3CCCCCC3)cc2)C(=O)NC1=S (stereo not drawn),,-23.4% [at 46.1 µM] (inactive)
Cc1cccc(-n2c(/C=C/c3ccc([N+](=O)[O-])o3)nc3ccccc3c2=O)c1,3.66 µM (active),
Cc1cccc(CN2CCCC(C(=O)c3cccc(OC(C)C)c3)C2)n1 (stereo not drawn),,-4.3% [at 46.1 µM] (inactive)
COCCCNC(=O)c1c(NC(=O)c2ccco2)n(Cc2ccccc2)c2nc3ccccc3nc12,,0.679% (inactive)
CN1/C(=C\C=C2C(=O)NC(=O)NC2=O)C(C)(C)c2ccccc21,4.61 µM (active),
COCCNC(=O)c1c(NC(=O)c2ccc(Br)o2)n(Cc2ccccc2)c2nc3ccccc3nc12,20.6 µM (active),
CC(=O)OC1C2(CC3N4C(=O)C5(CO)SSC4(CC31O)C(=O)N5C)OC(C)C(C)(C)C2=O (stereo not drawn),,-3.88% (inactive)
Cc1cccc(-n2c(O)c(/C=C/C=Nc3ccccc3)c(=O)[nH]c2=O)c1,5.17 µM (active),
CN1C(=O)C(=Cc2ccc(N3CCCCC3)o2)C(=O)N(C)C1=S,7.31 µM (active),
CCN(CC)c1ccc(N=Cc2c(O)n(CCC3=CCCCC3)c(=O)[nH]c2=O)cc1,3.66 µM (active),
CN1C(=O)C(=Cc2ccc(N3CCOCC3)o2)C(=O)N(C)C1=O,23.1 µM (active),
CN1C(=O)C(=Cc2ccc(N3CCOCC3)o2)C(=O)N(C)C1=S,20.6 µM (active),
CCCCn1c(O)c(C(=O)/C=C/c2c[nH]c3ccccc23)c(=O)[nH]c1=O,15.8 µM (active),
Cc1cccc(-n2c(/C=C/c3c(C)[nH]c4ccccc34)nc3ccccc3c2=O)c1,16.4 µM (active),
Cc1cc(N(CCCl)CCCl)ccc1C=Cc1ccncn1,23.1 µM (active),
Cc1c2ccncc2c(C)c2c1[nH]c1ccccc12,14.6 µM (active),
O=[N+]([O-])c1ccc(N2CCOCC2)c2c1no[n+]2[O-],,-16.4% (inactive)
CN1C(=O)/C(=C\c2ccc(N3CCCCC3)o2)C(=O)NC1=S,17.7 µM (active),

SMILES,Potency,"activity, negative = fluorescence increase"
COC(=O)C1=C(C)N(Cc2ccco2)C(=O)/C1=C\c1ccc(N(C)C)cc1,13 µM (active),
Cc1cc(/C=C2\C(=O)NC(=O)N(c3ccc(Br)cc3)C2=O)c(C)n1C,,-0.904% (inactive)
CC1=CC(=Cc2sc3ccccc3[n+]2C)C=C(C)O1,6.51 µM (active),
CC(C)c1ccc(N2C(=O)NC(=O)/C(=C\C=C\c3ccco3)C2=O)cc1,17.7 µM (active),
CC(C)c1ccc(N2C(=O)NC(=O)/C(=C/C=C/c3ccco3)C2=O)cc1,17.7 µM (active),
O=C1NC(=S)SC1=Cc1ccc(N(CCCl)CCCl)cc1,15.8 µM (active),
CN1CCN(c2ccc(/C=C3\C(=O)NC(=S)N(c4cccc(Br)c4)C3=O)o2)CC1,18.4 µM (active),
Cc1cccc(N2C(=O)NC(=O)/C(=C\C=C\c3ccco3)C2=O)c1,,-12.9% (inactive)
CN(C)c1ccc(C(=O)c2ccc(N(C)C)cc2)cc1,,-0.231% (inactive)
COCCCn1c(=O)/c(=C\c2ccccc2OC(F)F)s/c1=C(/C#N)C(=O)NCCOC,20.6 µM (active),
CCCCNC(=O)/C(C#N)=c1\s/c(=C\c2ccccc2OC(F)F)c(=O)n1CCCOC,16.4 µM (active),
Cc1cc(C)cc(N2C(=O)NC(=O)/C(=C\C=C\c3ccco3)C2=O)c1,,-22.3% (inactive)
C=CCn1c(O)c(C(C)=Nc2ccc(N(CC)CC)cc2)c(=O)[nH]c1=O,,-6.28% (inactive)
O=c1c2ccccc2nc(/C=C/c2ccc([N+](=O)[O-])o2)n1-c1ccc(O)cc1,15.8 µM (active),
CCN(CC)c1ccc(/C=C2\C(=O)NC(=S)N(C)C2=O)o1,12.5 µM (active),
COc1cc2c(cc1O)[C@@H]1Cc3ccc(OC)c(O)c3CN1CC2,,-7.77% (inactive)
Cc1ccccc1-n1c(/C=C/c2ccc(N(C)C)cc2)nc2ccccc2c1=O,5.8 µM (active),
O=C1NC(=O)N(c2ccc3c(c2)OCO3)C(=O)/C1=C\c1ccc(N2CCCCC2)o1,20.6 µM (active),
CC/C(=N\NC(=O)c1ccccc1O)c1c(O)n(Cc2ccccc2)c(=O)[nH]c1=O,20.6 µM (active),
CCN1C(=O)/C(=C/c2ccc(N(CC)CC)cc2OC)C(=O)NC1=S,,-8.27% [at 46.1 µM] (inactive)
Nc1ccc2c3c(cccc13)-c1ccccc1-2,4.11 µM (active),

SMILES,Potency,"activity, negative = fluorescence increase"
CC(C)CCCn1c(O)c(/C=C2/C=CC=N2)c(=O)[nH]c1=O,23.1 µM (active),
COc1ccc(-c2ccc(OC)c(OC)c2OC)cc1,,-11.7% (inactive)
O=Cc1c(C(=O)O)n(Cc2ccc(Cl)cc2)c2ccccc12,20.6 µM (active),
C=C1C(=O)OC2C1CCC(C)C1(O)C=CC(=O)C21C (stereo not drawn),,0.263% (inactive)
O=C1/C(=C/c2ccc3c(c2)OCO3)SC(=S)N1CCC(=O)N(CCO)c1ccccc1,23.1 µM (active),
CCN(CC)c1ccc(N=Cc2c(O)n(Cc3ccccc3)c(=O)[nH]c2=O)cc1,7.31 µM (active),
CN1C(=O)/C(=C/c2ccc(N3CCCCCC3)o2)C(=O)NC1=S,15.8 µM (active),
CCN(CC)c1ccc(C=C2C(=O)N(C)C(=S)N(C)C2=O)o1,14 µM (active),
O=c1c2ccccc2nc(/C=C/c2ccccc2O)n1-c1ccc(Br)cc1,20.6 µM (active),
CN(C)c1ccc(/C=C/C=C2/C(=O)NC(=O)N(c3ccccc3)C2=O)cc1,23.1 µM (active),
N#CC1=C(N)Oc2c(c(=O)sc3ccccc23)C1c1cccnc1 (stereo not drawn),,-9.63% (inactive)
NC(=Nc1ccccc1)NN=Cc1c[nH]c2ccccc12,,-1.44% (inactive)
Cc1ccc(CNC(=O)c2ccccc2NC(=O)c2nsc3ccccc23)cc1,20.6 µM (active),
O=C1CN=C(c2cccc(Br)c2)c2cc(Br)ccc2N1,,-0.913% (inactive)
COc1ccc(-n2cnc3cc(C(=O)N4CCC5(CC4)OCCO5)ccc32)cc1,,3.42% (inactive)
CC(=O)O[C@@]12CO[C@@H]1C[C@H](OC1OCC(O)C(O)C1O)[C@@]1(C)C(=O)[C@H](O)C3=C(C)[C@@H](OC(=O)[C@H](O)[C@@H](NC(=O)c4ccccc4)c4ccccc4)C[C@@](O)([C@@H](OC(=O)c4ccccc4)C12)C3(C)C (stereo partly drawn),,-10.3% (inactive)
O=c1[nH]c(CN2CC=C(c3ccccc3)CC2)nc2scc(-c3ccccc3)c12,23.1 µM (active),
CCS(=O)(=O)N1N=C(c2cccc(NS(C)(=O)=O)c2)CC1c1ccccc1 (stereo not drawn),18.4 µM (active),
O=C1NC(=O)N(c2ccc3c(c2)OCO3)C(=O)/C1=C/c1ccc(N2CCCCC2)o1,23.1 µM (active),
Cc1cc(N2CCCC2)ccc1C=C(C#N)C#N,7.31 µM (active),
COc1ccc(-n2c(/C=C/c3ccc(O)c(OC)c3)nc3ccccc3c2=O)cc1,23.1 µM (active),
